Assay results as given in article PMC4336329 (PLoS ONE, 2015).
Among all 310,000 compounds or so, about 14,000 (4.5%) showed an effect of 50% or more. Effects have a minus sign here. Shown is part of a subset that was picked to be rich in strong results.

Biological target: human ether-à-go-go-related gene (hERG) potassium channel (human, UniProt Q12809)
Assay: primary screen, population patch clamp on CHO cells stably expressing hERG; higher = less effect of the substance
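Also: peak tail current of the secondary pulse compared with the same well before compound.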

Chain of human ether-à-go-go-related gene (hERG) potassium channel (Q12809 whole entry, looked up): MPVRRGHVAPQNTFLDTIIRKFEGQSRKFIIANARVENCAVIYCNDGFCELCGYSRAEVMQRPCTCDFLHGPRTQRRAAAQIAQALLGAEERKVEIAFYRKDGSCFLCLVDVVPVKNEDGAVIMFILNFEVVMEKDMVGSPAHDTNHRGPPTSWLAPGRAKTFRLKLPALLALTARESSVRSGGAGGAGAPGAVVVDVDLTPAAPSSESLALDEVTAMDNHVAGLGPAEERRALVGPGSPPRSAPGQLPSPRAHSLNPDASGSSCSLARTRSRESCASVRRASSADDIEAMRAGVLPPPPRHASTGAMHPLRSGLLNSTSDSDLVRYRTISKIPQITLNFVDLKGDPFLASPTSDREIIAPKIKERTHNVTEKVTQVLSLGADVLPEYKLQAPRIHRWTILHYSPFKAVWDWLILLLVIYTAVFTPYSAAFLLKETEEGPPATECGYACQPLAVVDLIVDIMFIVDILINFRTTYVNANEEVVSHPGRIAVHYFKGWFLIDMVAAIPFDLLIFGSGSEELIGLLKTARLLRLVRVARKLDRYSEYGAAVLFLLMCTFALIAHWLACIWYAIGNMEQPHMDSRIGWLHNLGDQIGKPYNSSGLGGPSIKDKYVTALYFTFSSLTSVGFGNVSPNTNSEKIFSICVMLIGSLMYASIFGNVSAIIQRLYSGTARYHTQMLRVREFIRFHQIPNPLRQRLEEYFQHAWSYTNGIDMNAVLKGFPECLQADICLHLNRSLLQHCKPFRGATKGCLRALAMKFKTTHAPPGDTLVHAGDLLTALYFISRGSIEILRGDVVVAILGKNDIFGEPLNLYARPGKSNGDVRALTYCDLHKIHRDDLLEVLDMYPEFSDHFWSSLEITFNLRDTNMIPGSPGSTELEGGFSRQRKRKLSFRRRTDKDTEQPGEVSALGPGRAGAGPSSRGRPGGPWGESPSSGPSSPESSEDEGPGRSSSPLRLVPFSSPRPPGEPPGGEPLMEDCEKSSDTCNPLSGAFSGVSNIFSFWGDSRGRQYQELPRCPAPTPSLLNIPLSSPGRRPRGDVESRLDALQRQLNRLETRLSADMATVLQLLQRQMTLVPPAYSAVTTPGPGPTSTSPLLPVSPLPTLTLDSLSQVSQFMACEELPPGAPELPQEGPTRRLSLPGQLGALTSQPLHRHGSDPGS

Compound | hERG current change (%, negative = inhibition) at 10uM [%]
COc1ccc(NC(=O)CN2C(=O)C(C)Oc3ccccc32)c(OC)c1 (centres unmarked) | -10.4
O=[N+]([O-])c1ccc(Oc2ccc(Oc3ccc(C(F)(F)F)cn3)cc2)nc1 | -1.44
COc1ccc(CN2CCC(C(=O)Nc3ccc(Oc4ccccc4)nc3)CC2)cc1F | -71.6
O=C1CN(C(=O)c2cc3ccccc3oc2=O)C(c2ccc(F)cc2)c2cc(Br)ccc2N1 (centres unmarked) | -68.6
O=C(CNC(=O)c1ccccc1)OCC(=O)c1ccc(Cl)s1 | 0.566
COc1ccc(S(=O)(=O)NNC(=O)Nc2ccc(C)cc2C)c(OC)c1 | -1.37
COc1ccc2c(c1)[C@@H]1[C@H](CO2)[C@H](c2ccccc2)[C@]2(C)C(=O)NCC(=O)N12 | 4.48
O=C(O)C1C2C=CC(C2)C1C(=O)N1CCN(C/C=C/c2ccccc2)CC1 (centres unmarked) | 17.1
O=C(NC1CCCc2ccccc21)c1cn2ccccc2n1 (centres unmarked) | -25.5
Cc1c(C(=O)NCCN2C(=O)S/C(=C\c3cccnc3)C2=O)cccc1[N+](=O)[O-] | -45.1
COc1cccc(-n2c(Cc3cc(=O)[nH]c(=O)[nH]3)nnc2SCc2cccc(C(F)(F)F)c2)c1 | 15.8
O=[N+]([O-])c1ccc2c(c1)C(N1CCOCC1)/C(=C/COc1ccc(F)cc1)O2 (centres unmarked) | -26
COCCCNC(=S)N1CCN(c2nc(-c3ccccc3)cs2)CC1 | -5.55
COCCn1c(SCC(=O)Nc2c(C)n(C)n(-c3ccccc3)c2=O)nnc1-c1ccncc1 | 5.95
CCOC(=O)C1CCN(Cc2nnnn2CCc2ccccc2)CC1 | -4.94
CC1=C(C(=O)Nc2ccccn2)C(c2ccccc2Cl)NC(=S)N1 (centres unmarked) | 10.1
Cc1cc(NC(=O)c2ccccc2)sc1C | 5.55
COc1ccc(C(=O)NCCN2CCN(C(=O)c3ccc(OC)cc3)CC2)cc1 | -75.2
Cc1cc(/C=N/O)c(C)n1-c1ccc(Br)cc1 | -34.2
O=C1C2CCCCN2C(=O)N1CCCCN1CCN(c2cccc(Cl)c2)CC1 (centres unmarked) | -60.6
CCc1ccc(C(=O)COC(=O)CNC(=O)c2ccco2)cc1 | -18.2

Compound | hERG current change (%, negative = inhibition) at 10uM [%]
Cc1ccc(C(=O)N/C(=C\c2cccs2)C(=O)N2CCN(C)CC2)cc1C | -70.6
CC(=O)N1CCN(C(=O)c2cc(C)nc3ccccc23)CC1 | 31.1
CCOC(=O)c1sc(NC(=O)COC(=O)CNC(=O)c2ccco2)c(C(=O)OCC)c1C | 4.08
COc1ccc(C2(C(=O)Nc3ccccc3)CCOCC2)cc1 | -14.2
COc1cc(CN2CCC(C(N)=O)CC2)ccc1OCc1ccccc1.O=C(O)C(=O)O | -39.9
Nc1c(S(=O)(=O)c2cc(Cl)ccc2Cl)c2nc3ccccc3nc2n1CCN1CCOCC1 | -15.3
O=[N+]([O-])c1cccc(/C=N/NC2=NCCCCC2)c1 | -83
CCCCOc1ccc(C(=O)NCC(=O)OC2CCOC2=O)cc1 (centres unmarked) | 4.84
Brc1ccc2c(c1)C(c1cccs1)=NNC(c1cccnc1)=N2 | -14.5
CCC(C)Nc1nc(-c2ccccn2)nc2ccccc12 (centres unmarked) | -50.2
C[C@H](NC(=O)c1cc2cc(Cl)ccc2n1C)C(=O)N1CCC[C@H]1C(=O)O | 13.7
COc1cc(CC(=O)Nc2nc(C)cs2)cc(OC)c1OC | 5.84
Cn1cc(SCC(=O)Nc2nc3ccccc3s2)c2ccccc21 | -5.6
Cc1nc2c(c(=O)n1CCC1=CCCCC1)c1nc3ccccc3nc1n2/N=C/c1ccco1 | -22
O=C(c1ccc(Cl)cc1)C1CCN(C(=O)c2ccccc2)CC1 | -34.3
CCOC(=O)c1ccc(-n2ccnc2)c(NC(=O)c2ccc(C(C)(C)C)cc2)c1 | -41
CCOCCn1c(COc2ccccc2)nc2ccccc21 | -33.6
Cc1c(C(=O)Oc2cccc3cccnc23)oc2ccccc12 | -4.01
CCOC(=O)C1CCN(C(=O)c2ccccc2CCc2ccccc2)CC1 | -8.95
CC(=O)N(CN1C(=O)c2ccccc2C1=O)c1cccc(C)c1 | 4.43
CCOC(=O)C(=O)N(Nc1ccccc1C)c1ccccc1C | -14.3

Compound | hERG current change (%, negative = inhibition) at 10uM [%]
CC1CCN(CCCCOc2cccc(C(C)C)c2)CC1.O=C(O)C(=O)O | -71.7
Cc1cc(-n2c(=O)c(C#N)cc3c(=O)n4ccccc4nc32)no1 | -17
CCn1c(SCc2nc3sc(C(=O)O)c(C)c3c(=O)[nH]2)nc2ccccc21 | 3.32
CCOC(=O)N1N=C(c2ccccc2)CC1(O)C(C)(F)F (centres unmarked) | 12.1
COc1ccc(OCC(=O)Nc2ccc3c(c2)OCO3)cc1 | -0.489
COc1ccccc1C(=O)Nc1ccnn1C1CCN(Cc2cnc(N(C)C)s2)CC1 | -65
Cc1nc2ncccn2c1-c1csc(NCc2ccco2)n1 | -51.8
CN(C)c1ccc(C(CC(=O)O)NC(=O)c2ccc(Cl)cc2)cc1 (centres unmarked) | -9.38
CC(C)(C)c1ccc(OCC(=O)N2CCN(c3ccccn3)CC2)cc1 | -51.7
COc1ccccc1CNC(=O)C1CC2Cn3c(nc4cc(C)c(C)cc43)C2N1C (centres unmarked) | -27
O=C1N/C(=N\N=C\c2ccco2)SC1Cc1ccc(F)cc1 (centres unmarked) | 14
COc1ccccc1C(=O)O/N=C(/c1ccncc1)c1ccc([N+](=O)[O-])cc1 | -67.9
CCOc1cc(CN2CCN(c3cccc(C(F)(F)F)c3)CC2)ccc1O | -73
COCCn1c(=N)c(S(=O)(=O)c2ccc(F)cc2)cc2c(=O)n3ccccc3nc21 | -25.5
Cc1sc(N)c(C(=O)c2ccccc2Cl)c1C | 3.8
CCOC(=O)c1cnc2c(Cl)c(Cl)ccc2c1NCCN1CCOCC1.Cl | 14.3
O=C(Cn1ncc2c3ccccc3n(Cc3ccc(Cl)cc3)c2c1=O)NCCCN1CCCC1=O | -34.5
Cc1ccc(C)c(OCC(O)CN2CCN(CCN3C(=O)c4cccc5cccc(c45)C3=O)CC2)c1.Cl (centres unmarked) | -67.3
CC1CCCCN1CC(=O)Nc1ccc(N2CCCCCC2)cc1.O=C(O)C(=O)O (centres unmarked) | -13.2
COc1ccccc1CNC(=O)c1cc(-c2ccccc2C)nn1CC1CC(c2cccnc2)=NO1 (centres unmarked) | -2.89
COc1ccccc1S(=O)(=O)Cc1ccc(C(=O)NCCN2CCCCCC2)o1 | 2.78

Compound | hERG current change (%, negative = inhibition) at 10uM [%]
CCN(C(=O)CSc1nc2ccccc2c(=O)n1Cc1ccc(C)cc1)C1CCS(=O)(=O)C1 (centres unmarked) | -71
O=C(CSc1nnc2c(Cl)cc(C(F)(F)F)cn12)N(Cc1ccccc1)Cc1ccccc1 | -28.6
COc1cc2ccccc2cc1C(=O)N(CCN(C)C)c1nc2c(C)cccc2s1.Cl | 19.2
CC(C)C1CC(c2csc(N)n2)CCO1 (centres unmarked) | 18.8
COc1ccc(C(CNC(=O)c2ccc(-c3cccc(C(F)(F)F)c3)o2)N2CCOCC2)cc1 (centres unmarked) | -6.09
CCN(Cc1ccccc1)C(=O)C1CCN(Cc2ccc(OC)c(OC)c2OC)CC1.O=C(O)C(=O)O | -43.4
O=C(/C=C/c1ccco1)N1CCN(C/C=C/c2ccccc2)CC1 | -58.8
COc1cc(OC)cc(C(=O)NC(=S)Nc2cc3oc4ccccc4c3cc2OC)c1 | 18.5
Cc1sc2ncn(/N=C/c3ccco3)c(=O)c2c1C | -2.43
CCOc1ncccc1C(=O)Nc1ccc(S(=O)(=O)Nc2nc(C)cc(C)n2)cc1 | 2.16
COc1cc(C(F)(F)F)c(C(=O)N(C)Cc2cc(Cl)cc(Cl)c2)cn1 | -18.9
CCOC(=O)c1c(C)sc2c1N(C(=O)CN1CCOCC1)c1cc(Cl)ccc1S2 | -21.5
O=C(NCCN1CCOCC1)c1cc(Sc2ccccc2Cl)nc2ccccc12 | -27.1
CCN1C(N(C)C)=NC[C@@H]1Cc1ccccc1 | -1.57
Cc1ccc(-n2c(O)c(/C=N/NC(=O)c3ccncc3)c(=O)[nH]c2=O)cc1C | 9.71
CCOc1ccc(CN2CCN(Cc3[nH]c4ccc(OC)cc4c3C)CC2CCO)cc1 (centres unmarked) | -77.9
CC(C)(C)C(=O)NCCCNc1ccc([N+](=O)[O-])cc1 | -24.7
O=C(Nc1cccc(-c2nnc(-c3ccccc3)o2)c1)C1CC1 | -19.3
Cc1ccc(N/N=C(\C#N)C(=N)N2CCCCCC2)cc1 | 12.7
O=C(O)C(=O)O.c1ccc(CC2CCN(Cc3ccccn3)CC2)cc1 | -23.1
